The results in this text go back to the supplement of paper PMC9694430.

Where “and” joins values, the source holds several entries; their conditions need not be identical. Identical values can stand only once.

Holding throughout (experiment): thermal shift delta Tm vs DMSO control; higher = stronger stabilization (binding)
Settings in all cases: 12.5 µM; protein concentration 2 µM

In one experiment the test system is LOC_OS01G01410-cb001. In outline: (§1)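 Thermal shift values come from differential scanning fluorimetry on purified rice kinase domains made in E. coli, with melting temperatures obtained from Boltzmann fits. Samples of 19.5 μl held 2 μM kinase, 100 mM potassium phosphate pH 7.5, 150 mM NaCl, 10% glycerol, 5 × SYPRO Orange and compound in DMSO, and were heated from 25°C to 95°C at 0.05°C/s. Each shift is a triplicate mean relative to the DMSO-only protein sample.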

For another experiment, the system named is LOC_OS01G02750-cb003. In outline: as §1
The next experiment relates to LOC_OS01G10900-cb004. In outline: as §1
The subject of another experiment is LOC_OS01G13800-cb001. In outline:
as §1

For the next experiment, the system named is LOC_OS01G14860-cb001. In outline: as §1
In another experiment the test system is LOC_OS01G21960-cb002. In outline: as §1
A further experiment deals with LOC_OS01G39600-cb002. In outline: as §1
Another experiment deals with LOC_OS01G48390-cb002. In outline: as §1
The next experiment deals with LOC_OS01G51400-cb002. In outline:
as §1

The test system of a further experiment is T1, LOC_OS01G52050-cb004.
T1 sequence (whole entry): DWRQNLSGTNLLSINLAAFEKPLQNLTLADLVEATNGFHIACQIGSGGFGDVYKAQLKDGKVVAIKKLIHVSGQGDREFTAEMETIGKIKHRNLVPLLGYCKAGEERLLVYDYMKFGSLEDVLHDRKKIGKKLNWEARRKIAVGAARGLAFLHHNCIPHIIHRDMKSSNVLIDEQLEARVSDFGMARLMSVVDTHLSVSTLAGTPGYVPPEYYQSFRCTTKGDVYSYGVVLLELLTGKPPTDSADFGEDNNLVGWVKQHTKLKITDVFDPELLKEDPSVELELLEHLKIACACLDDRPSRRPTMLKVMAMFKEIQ
In outline:
as §1

The test system of another experiment is LOC_OS01G57100-cb003. In outline:
as §1

Another experiment concerns LOC_OS01G60330-cb001. In outline:
as §1

The next experiment concerns LOC_OS01G60700-cb002. In outline: as §1
A further experiment has as its system LOC_OS01G63280-cb003. In outline: as §1
A further experiment concerns LOC_OS01G67340-cb003. In outline:
as §1

Another experiment relates to LOC_OS01G70970-cb002. In outline: as §1
Another experiment concerns LOC_OS02G07810-cb001. In outline: as §1
The next experiment concerns LOC_OS02G08530-cb003. In outline:
as §1

The subject of a further experiment is LOC_OS02G14120-cb001. In outline:
as §1

Another experiment relates to LOC_OS02G17970-cb001. In outline:
as §1
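Note: purified Escherichia coli-expressed rice kinase domain construct.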

Turning to `O=C1NC(=O)C(=Cc2ccc(-c3ccc(F)cc3)o2)S1` (stereo in doubt), the “thermal shift delta Tm” value came to 0.61 °C in the experiment on LOC_OS01G01410-cb001; 1.08 °C in the experiment on LOC_OS01G02750-cb003; 0.58 °C in the experiment with LOC_OS01G10900-cb004; 0.53 °C with LOC_OS01G13800-cb001; 0.85 °C with LOC_OS01G14860-cb001; 1.54 °C with LOC_OS01G21960-cb002. Further, the “thermal shift delta Tm” value with LOC_OS01G39600-cb002 turned out to be 0.11 °C; in the experiment with LOC_OS01G48390-cb002, 0.58 °C; in the experiment on LOC_OS01G51400-cb002, 0.18 °C; in the experiment on LOC_OS01G52050-cb004, 0.58 °C; in the experiment with LOC_OS01G57100-cb003 it was 3.43 °C; in the experiment on LOC_OS01G60330-cb001, 0.21 °C. Further, the “thermal shift delta Tm” value in the experiment on LOC_OS01G60700-cb002 came out at 0.92 °C; in the experiment on LOC_OS01G63280-cb003 it was 0.52 °C; in the experiment on LOC_OS01G67340-cb003, 1.18 °C; with LOC_OS01G70970-cb002, 0.36 °C; with LOC_OS02G07810-cb001 it was 1.67 °C; in the experiment with LOC_OS02G08530-cb003 it was 1.15 °C. The “thermal shift delta Tm” value with LOC_OS02G14120-cb001 came to 0.34 °C; with LOC_OS02G17970-cb001 it was 1.28 °C.

Take `Cc1ccc([N+](=O)[O-])cc1S(=O)(=O)N(C)/N=C/c1cnc2ccc(Br)cn12`: the “thermal shift delta Tm” value in the experiment on LOC_OS01G01410-cb001 came to 1.6 °C; in the experiment on LOC_OS01G02750-cb003 it was 11.6 °C; in the experiment on LOC_OS01G10900-cb004 it was 7.32 °C; with LOC_OS01G13800-cb001, 0.52 °C; in the experiment with LOC_OS01G14860-cb001, 8.02 °C; in the experiment with LOC_OS01G21960-cb002, 3.8 °C. Moreover, the “thermal shift delta Tm” value in the experiment with LOC_OS01G39600-cb002 was 1.85 °C; in the experiment with LOC_OS01G48390-cb002 it was 1.1 °C; in the experiment on LOC_OS01G51400-cb002, 0.2 °C; in the experiment with LOC_OS01G52050-cb004, 11.7 °C; with LOC_OS01G57100-cb003 it was 3.41 °C; in the experiment with LOC_OS01G60330-cb001, -0.03 °C. Also, the “thermal shift delta Tm” value was 1.24 °C with LOC_OS01G60700-cb002; 1.7 °C with LOC_OS01G63280-cb003; 3.58 °C in the experiment with LOC_OS01G67340-cb003; 4.2 °C in the experiment with LOC_OS01G70970-cb002; 0.51 °C with LOC_OS02G07810-cb001; 6.04 °C with LOC_OS02G08530-cb003. The “thermal shift delta Tm” value with LOC_OS02G14120-cb001 turned out to be 9.06 °C; in the experiment on LOC_OS02G17970-cb001 it was 1.2 °C.

With `CC(C)(C#N)c1ccc(N2C(=O)OCc3cnc4ccc(-c5cnc6ccccc6c5)cc4c32)cc1`, the “thermal shift delta Tm” value with LOC_OS01G01410-cb001 worked out at 0.56 °C; in the experiment with LOC_OS01G02750-cb003, 1.19 °C; with LOC_OS01G10900-cb004 it was 0.21 °C; in the experiment on LOC_OS01G13800-cb001, 0.42 °C; with LOC_OS01G14860-cb001 it was 0.26 °C; with LOC_OS01G21960-cb002, 0.66 °C. Further, the “thermal shift delta Tm” value amounted to 0.12 °C in the experiment on LOC_OS01G39600-cb002; 0.59 °C in the experiment with LOC_OS01G48390-cb002; 0.65 °C with LOC_OS01G51400-cb002; 0.6 °C in the experiment on LOC_OS01G52050-cb004; 1.9 °C in the experiment on LOC_OS01G57100-cb003; 0.57 °C with LOC_OS01G60330-cb001. The “thermal shift delta Tm” value with LOC_OS01G60700-cb002 turned out to be 1.49 °C; with LOC_OS01G63280-cb003, 0.63 °C; in the experiment on LOC_OS01G67340-cb003, 0.63 °C; in the experiment on LOC_OS01G70970-cb002 it was 0.56 °C; with LOC_OS02G07810-cb001, 0.18 °C; in the experiment with LOC_OS02G08530-cb003, 0.94 °C. Also, the entries for the “thermal shift delta Tm” value in the experiment with LOC_OS02G14120-cb001 and with LOC_OS02G17970-cb001 were 1.27 °C and 0.63 °C, respectively.

For the compound `Cc1cnc(-c2cnc(NCCNc3ccc(C#N)cn3)nc2-c2ccc(Cl)cc2Cl)[nH]1`, the “thermal shift delta Tm” value in the experiment with LOC_OS01G01410-cb001 is 0.25 °C and -0.35 °C; in the experiment on LOC_OS01G02750-cb003 it was 1.32 °C and 0.93 °C; with LOC_OS01G10900-cb004, 0.52 °C and -0.13 °C; in the experiment with LOC_OS01G13800-cb001, 0.39 °C and 0.37 °C; with LOC_OS01G14860-cb001, 7.39 °C and 7.4 °C; in the experiment with LOC_OS01G21960-cb002, 1.7 °C and 1.69 °C. Also, the “thermal shift delta Tm” value in the experiment with LOC_OS01G39600-cb002 is 0.07 °C and 1.56 °C; in the experiment on LOC_OS01G48390-cb002 it was 0.47 °C and 0.64 °C; in the experiment with LOC_OS01G51400-cb002, 0.25 °C and 0.6 °C; in the experiment with LOC_OS01G52050-cb004 it was 0.73 °C and 0.53 °C; in the experiment with LOC_OS01G57100-cb003, 0.99 °C and 1.83 °C; with LOC_OS01G60330-cb001, 0.47 °C and 0.68 °C. Moreover, the “thermal shift delta Tm” value was 0.39 °C and 1.43 °C with LOC_OS01G60700-cb002; 1.2 °C and 1.03 °C in the experiment on LOC_OS01G63280-cb003; 0.03 °C and 0.47 °C with LOC_OS01G67340-cb003; 1.08 °C and 1.19 °C with LOC_OS01G70970-cb002; 1.11 °C and 0.87 °C in the experiment with LOC_OS02G07810-cb001; 0.72 °C and 0.68 °C in the experiment with LOC_OS02G08530-cb003. The “thermal shift delta Tm” value in the experiment with LOC_OS02G14120-cb001 was 0.07 °C and 0.44 °C; in the experiment on LOC_OS02G17970-cb001 it was 0.65 °C and 2.15 °C.

With `Cc1n[nH]c2ncc(C(=O)N3CCC[C@H]3c3ccc(Cl)cc3)cc12`, the “thermal shift delta Tm” value with LOC_OS01G01410-cb001 is 0.63 °C; with LOC_OS01G02750-cb003 it was 0.98 °C; with LOC_OS01G10900-cb004 it was 0.41 °C; in the experiment on LOC_OS01G13800-cb001, 0.18 °C; with LOC_OS01G14860-cb001, 4.68 °C; in the experiment with LOC_OS01G21960-cb002 it was 0.38 °C. The “thermal shift delta Tm” value in the experiment with LOC_OS01G39600-cb002 is 0.88 °C; with LOC_OS01G48390-cb002, 0.19 °C; in the experiment with LOC_OS01G51400-cb002, 0.21 °C; with LOC_OS01G52050-cb004, 3.46 °C; in the experiment with LOC_OS01G57100-cb003, 0.92 °C; with LOC_OS01G60330-cb001, 0.11 °C. Besides, the “thermal shift delta Tm” value was 0.24 °C in the experiment on LOC_OS01G60700-cb002; 0.09 °C with LOC_OS01G63280-cb003; 0.25 °C in the experiment on LOC_OS01G67340-cb003; 0.34 °C in the experiment with LOC_OS01G70970-cb002; -0.7 °C in the experiment with LOC_OS02G07810-cb001; 1.34 °C in the experiment with LOC_OS02G08530-cb003. Moreover, the “thermal shift delta Tm” value in the experiment on LOC_OS02G14120-cb001 amounted to 1.35 °C; with LOC_OS02G17970-cb001, 0.38 °C.
